Among the data in PubChem BioAssay (NCATS) are Potency values, retold here.

Inconclusive results are not listed. Activity calls are given as the source filed them. Unless noted, the call rests on the fitted dose curve; in most records, active means well fitted curve in the direction sought with a large enough effect; inconclusive means small, poorly fitted or top-dose-only effect, or another doubt; inactive means no such curve, though single readings can be large; an effect the other way counts as inactive or inconclusive.

The nature of assay [1]: S16 Schwann cell viability assay (CellTiter-Glo assay) (AID 624031).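 Further: cellular ATP luminescence as a viability measure; nearly all actives have a fitted effect of over 70% in size.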 Summed up: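 CellTiter-Glo ATP luminescence counter-screen in untransfected S16 rat Schwann cells, 24h compound exposure at 37 degree Celsius after overnight seeding (500-750 cells/well); response scaled between cell-free wells and DMSO (0% activity), curves classed by r2 and magnitude.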
(In general: In ATP-based viability assays light output follows the ATP content of the culture.)

Assay [2] is described as follows: S16 Schwann cell PMP22 intronic element firefly luciferase assay (AID 624032). Further: nearly all actives have a fitted effect of over 30% in size. Further: potency means the concentration at half of the fitted maximal effect. Summed up:
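Rat S16 Schwann cells stably carrying a PMP22 intronic element-driven Fluc reporter were seeded overnight, then exposed to compounds for 24 h at 37 °C. Luminescence was normalized to PTC124 (positive control) and DMSO (0% activity).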

A short description of assay [3]: S16 Schwann cell PMP22 intronic element beta-lactamase assay (AID 624044; calls by dose curve; further: nearly all actives have a fitted effect of over 15% in size; further: potency means the concentration at half of the fitted maximal effect). The note with it: S16 rat Schwann cells, PMP22 element beta-lactamase FRET, 24 h; ratio activity, negative = inhibition: at 38.3 µM (top of the series). In a few lines: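 Beta-lactamase reporter under a PMP22 intronic regulatory element in stable S16 rat Schwann cells; 24 h compound exposure. 460 nm blue signal normalized between DMSO (0%) and potassium clavulanate, with 535 nm FRET tracking viability; curves classed by r2 and response.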

The test system of a further assay is W2. Kind of assay: qHTS profiling for inhibitors of Plasmodium falciparum proliferation (AID 504749). Further: nearly all actives have a fitted effect of over 60% in size. Further: potency means the concentration at half of the fitted maximal effect. The note with it: P. falciparum in erythrocytes, SYBR Green DNA, 72 h; series mostly up to 28.7 µM. Summed up: (§1)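 Fluorescence of SYBR Green-bound parasite DNA, read at 485/535 nm, served as the growth measure. Infected erythrocytes were cultured with compound 72 h; artemisinin (0.29 uM) and DMSO wells defined the normalization range.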
(In general: In qHTS, concentration-response curves come from the screen itself.)

Assay [4] concerns the target Ubiquitin carboxyl-terminal hydrolase 1 (Homo sapiens) (UniProt O94782). Kind of assay: Inhibitors of USP1/UAF1: Pilot qHTS (AID 504865).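 Further: rhodamine fluorescence freed from ubiquitin-rhodamine substrate followed over time; top concentration of the series differs between compounds; nearly all actives have a fitted effect of over 35% in size.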 Summed up:
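1nM USP1/UAF1 + cpd, 15 min RT; start w/ Ub-Rho 150nM final; kinetic FL 480/540 nm, 6 reads q60 s. Buffer 50mM HEPES pH 7.8, 0.5mM EDTA, 1mM TCEP, 0.01% Tween-20, 0.1 mg/ml BSA.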

The test system of another assay is DIV17. Kind of assay: qHTS profiling for inhibitors of Plasmodium falciparum proliferation (AID 504749). Further: nearly all actives have a fitted effect of over 60% in size. Further: potency means the concentration at half of the fitted maximal effect. As to conditions: P. falciparum in erythrocytes, SYBR Green DNA, 72 h; series mostly up to 28.7 µM. In a few lines:
as §1

The target in assay [5] is Cytochrome P450 3A4 (Homo sapiens) (UniProt P08684). Kind of assay: qHTS Assay for Inhibitors and Substrates of Cytochrome P450 3A4 (AID 884). Further: nearly all actives have a fitted effect of over 50% in size. In a few lines:
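Luminescent readout of luciferin produced by CYP3A4 (20 nM) dealkylation of Luciferin-PPXE, 25 uM (its KM). NADPH-driven reaction ran 60 min at RT after 10 min compound preincubation; data scaled to 57 uM ketoconazole as 100% inhibition.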

Assay [6] in a line: Confirmation and Secondary Assay for Modulators of Hemoglobin Beta Chain Splicing at IVS2 654 locus (AID 910).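 Further: per-well total GFP intensity by laser scanning cytometry after 2-day treatment.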 Summed up: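 HeLa cells stably carrying EGFP interrupted by mutant beta-globin IVS2-654 intron (CMV-driven) were treated with compound for 2 days at 37C; corrected splicing was scored as total peak GFP intensity per well (488 nm excitation, 500-520 nm emission).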

Sequence of Ubiquitin carboxyl-terminal hydrolase 1 (Homo sapiens) (O94782 whole entry, looked up): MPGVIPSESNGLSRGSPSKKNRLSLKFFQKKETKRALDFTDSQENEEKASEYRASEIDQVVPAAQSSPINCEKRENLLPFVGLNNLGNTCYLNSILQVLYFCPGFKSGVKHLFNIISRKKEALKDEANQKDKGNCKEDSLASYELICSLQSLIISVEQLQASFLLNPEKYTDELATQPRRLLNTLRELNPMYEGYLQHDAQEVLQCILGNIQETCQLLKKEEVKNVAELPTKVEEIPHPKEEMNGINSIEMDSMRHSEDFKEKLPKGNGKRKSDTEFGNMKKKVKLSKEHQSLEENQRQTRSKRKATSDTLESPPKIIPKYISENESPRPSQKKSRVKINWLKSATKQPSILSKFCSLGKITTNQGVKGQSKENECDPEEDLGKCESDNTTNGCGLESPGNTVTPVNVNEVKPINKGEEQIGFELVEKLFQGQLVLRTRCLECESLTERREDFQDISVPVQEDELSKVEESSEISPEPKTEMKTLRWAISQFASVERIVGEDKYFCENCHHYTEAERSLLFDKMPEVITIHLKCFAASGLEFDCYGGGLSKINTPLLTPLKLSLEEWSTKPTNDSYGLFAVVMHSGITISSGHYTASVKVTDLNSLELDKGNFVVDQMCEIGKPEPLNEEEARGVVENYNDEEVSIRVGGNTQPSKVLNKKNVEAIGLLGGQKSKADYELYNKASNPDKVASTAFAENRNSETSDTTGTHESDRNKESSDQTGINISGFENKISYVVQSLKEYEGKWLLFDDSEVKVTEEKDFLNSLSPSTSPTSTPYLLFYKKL
Sequence of Cytochrome P450 3A4 (Homo sapiens) (P08684 whole entry, looked up): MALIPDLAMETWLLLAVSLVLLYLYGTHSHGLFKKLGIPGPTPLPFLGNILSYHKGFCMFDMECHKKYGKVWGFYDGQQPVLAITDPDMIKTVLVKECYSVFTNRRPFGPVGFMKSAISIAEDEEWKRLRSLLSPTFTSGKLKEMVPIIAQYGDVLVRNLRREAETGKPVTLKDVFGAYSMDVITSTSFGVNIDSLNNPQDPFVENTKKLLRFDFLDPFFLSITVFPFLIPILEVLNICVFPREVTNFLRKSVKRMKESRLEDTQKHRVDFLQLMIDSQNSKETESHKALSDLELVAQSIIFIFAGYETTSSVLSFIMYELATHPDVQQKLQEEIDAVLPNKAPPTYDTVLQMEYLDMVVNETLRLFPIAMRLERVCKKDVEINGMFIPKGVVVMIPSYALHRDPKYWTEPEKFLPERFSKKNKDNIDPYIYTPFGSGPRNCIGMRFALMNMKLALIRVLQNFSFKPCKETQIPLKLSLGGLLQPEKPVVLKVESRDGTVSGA

Regarding `CC1(C(=O)O)CCC2(C)CCC3(C)C(=CC(=O)C4C5(C)CCC(O)C(C)(C)C5CCC43C)C2C1` (stereo unspecified), the Potency result (in assay [1]; in assay [2]; in assay [3]; in the assay with W2) was “inactive” throughout.
For the molecule `C[C@H]1[C@@H](OC(=O)CCC(=O)O)OC2OC3(C)CC[C@H]4[C@H](C)CC[C@@H]1[C@@]24OO3` (stereo partly specified), the Potency entry in assay [4] and in assay [3] was “inactive” each time. The values for the Potency (in assay [2]; in the assay on DIV17; in the assay on W2) were 2560 nM (active), 4.3 nM (active) and 1.9 nM (active), respectively.
For `CN1[C@@H]2CC[C@@H]1CC(OC(=O)[C@H](CO)c1ccccc1)C2` (stereo partly specified), the Potency entry (in assay [1]; in assay [2]; in assay [3]; with DIV17; in the assay with W2) was “inactive” each time.
With `CC(CCC(=O)O)C1CCC2C3C(=O)C[C@@H]4CC(=O)CC[C@@]4(C)C3CC(=O)[C@]12C` (stereo partly specified), the Potency result in assay [5], in assay [6], in assay [4], in assay [1], in assay [2] and in assay [3] was “inactive” throughout.
On to `NCCCCC(N)C(=O)O` (stereo unspecified), for which the Potency result (in assay [4]; in assay [1]; in assay [2]; in assay [3]; in the assay with DIV17; with W2) was “inactive” throughout.
Regarding `CC(=O)OCC(=O)[C@@]1(O)CCC2C3C[C@H](C)C4=CC(=O)C=CC4(C)C3C(O)CC21C` (stereo partly specified), the Potency entry (in assay [4]; in assay [1]; in assay [2]; in assay [3]; in the assay with DIV17; in the assay on W2) was “inactive” in each case.
Regarding `NC(=O)OC[C@@H]1[C@H](NC(=O)/C(=N/OCC(=O)O)c2csc(N)n2)C(=O)N1S(=O)(=O)O`, the Potency entry in assay [4], in assay [1], in assay [2] and in assay [3] was “inactive” each time.
Take `CN(C)CC/C=C1\c2ccccc2COc2ccc(CC(=O)O)cc21`: the Potency result (in assay [4]; in assay [1]; in assay [2]; in assay [3]; in the assay with DIV17) was “inactive” throughout.
Turning to `C[C@H]1OC(OC2C(O)[C@@H](O)C(OC3C(O)[C@@H](O)C(O)O[C@@H]3CO)O[C@@H]2CO)[C@H](O)C(O)C1N[C@H]1C=C(CO)[C@@H](O)[C@H](O)C1O` (stereo partly specified), the Potency result (in assay [4]; in assay [1]; in assay [2]; in assay [3]; in the assay on DIV17; with W2) was “inactive” throughout.
As to `COC1CC2CCC(C)[C@](O)(O2)C(=O)C(=O)N2CCCCC2C(=O)OC(C(C)CC2CCC(O)C(OC)C2)CC(=O)C(C)/C=C(/C)C(O)C(OC)C(=O)C(C)CC(C)C=CC=C/C=C\1C` (stereo partly specified), the Potency result in assay [1] and in assay [3] was “inactive” throughout. The Potency in the assay with DIV17 was 1690 nM (active); in the assay on W2 it was 675 nM (active).
Take `CC(=O)N[C@H]1[C@H](O[C@@H]2c3ccc(c(Cl)c3)Oc3cc4cc(c3O[C@@H]3O[C@H](CO)[C@@H](O)[C@H](O)C3C)Oc3ccc(cc3Cl)C[C@H]3NC(=O)[C@@H](N)c5ccc(O)c(c5)Oc5cc(O)cc(c5)[C@H](NC3=O)C(=O)N[C@H]4C(=O)N[C@H]3C(=O)N[C@@H]2C(=O)N[C@@H](C(=O)O)c2cc(O)cc(O[C@H]4O[C@H](CO)[C@@H](O)C(O)[C@@H]4O)c2-c2cc3ccc2O)O[C@H](CO)[C@@H](O)[C@@H]1O` (stereo partly specified): the Potency entry (in assay [1]; in assay [2]; in assay [3]; in the assay on DIV17; with W2) was “inactive” each time.
As to `CN[C@H](C)CCC=C(C)C`, the Potency result in assay [4], in assay [1], in assay [2] and in assay [3] was “inactive” throughout. Moreover, the Potency with DIV17 was 190 nM (active); in the assay on W2, 47.8 nM (active).
Regarding `NC(=O)NC(CCC(=O)O)C(=O)O` (stereo unspecified), the Potency result (in assay [4]; in assay [1]; in assay [2]; in assay [3]; with DIV17; in the assay on W2) was “inactive” each time.
`Cc1onc(-c2c(F)cccc2Cl)c1C(=O)NC1C(=O)N2C1SC(C)(C)C2C(=O)O` (stereo unspecified): the Potency entry (in assay [4]; in assay [1]; in assay [2]; in assay [3]; in the assay on DIV17; in the assay on W2) was “inactive” in each case.
For `OCC1O[C@H](Oc2ccc(O)cc2)C(O)C(O)C1O` (stereo partly specified), the Potency entry (in assay [5]; in assay [6]; in assay [4]; in assay [1]; in assay [2]; with DIV17) was “inactive” each time. The Potency entry with W2 was “inactive”.
Turning to `OCC1OC(O)C(O)C(O)C1O` (stereo unspecified), the Potency result in assay [4], in assay [1], in assay [2] and in assay [3] was “inactive” in each case.
For `C[S+](C)CC[C@H](N)C(=O)O`, the Potency result (in assay [4]; in assay [1]; in assay [2]; in assay [3]; in the assay with W2) was “inactive” in each case.
Regarding `COc1cc2c(cc1O)CCN[C@@]21CS[C@H]2c3c(OC(C)=O)c(C)c4c(c3C(COC1=O)N1C2C2c3c(cc(C)c(OC)c3O)CC([C@@H]1O)N2C)OCO4` (stereo partly specified), the Potency result in assay [1] and in assay [2] was “inactive” in each case. For the same molecule, the Potency in the assay with W2 was 0.4 nM (active).
Regarding `NC(=O)C1CC2(NC(=O)NC2=O)c2cc(F)ccc2O1` (stereo unspecified), the Potency entry (in assay [4]; in assay [1]; in assay [2]; with DIV17; with W2) was “inactive” each time.
As to `CC[C@@]1(O)C[C@H](O[C@H]2C[C@@H](N(C)C)[C@@H](O[C@H]3C[C@@H](O)[C@@H](O[C@H]4CCC(=O)[C@@H](C)O4)[C@@H](C)O3)[C@@H](C)O2)c2c(cc3c(c2O)C(=O)c2c(O)cccc2C3=O)[C@H]1C(=O)OC`, the Potency in assay [3] is 199 nM (active); with DIV17 it was 478 nM (active); with W2, 151 nM (active).
